# Source: PubChem BioAssay
# Rows were chosen to be rich in hits. Some 3.3% of all compounds tested hit in one or more screens of this group.
# SMARCA2 activ – SMARCA2 function activation, primary screen; MG213 cells, MMTV-luciferase reporter, dexamethasone, overnight; activation, % at 9.1 µM; 370,000 tested, 1% active; in the data active = activation above about 7.8%;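 note: 0% = vehicle wells and 100% = reference activator wells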
# 697 NFkB inh – lowers PMA/ionomycin-induced NF-kB signal in 697 B cells | inhibition, % at 4 µM | 330,000 tested, 0.33% active | 697 B-cell NF-kB luciferase reporter, 16 h; in the data active = inhibition above about 35%
# Gli-Sufu antag – antagonists of Gli-Sufu signaling; 340,000 tested, 0.74% active; inhibition, % at 5 µM; Sufu-KO-LIGHT fibroblasts, Gli luciferase reporter luminescence; AID 588413;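 active = inhibition above about 55%, limit read from the data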;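 note: 0% = DMSO-treated cells and 100% = wells with medium but no cells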
# Jurkat NFkB inh – inhibitors of the PMA/ionomycin-induced NF-kB reporter in Jurkat cells | PMA/ionomycin-induced NF-kB luciferase reporter, luminescence | 330,000 tested, 0.53% active | inhibition, % at 4 µM | AID 435003; in the data active = inhibition above about 50%
# esBAF inh – SWI/SNF esBAF complex inhibition; 350,000 tested, 2% active; mouse ES cells, Bmi1-luciferase knock-in reporter, 24 h; 100% = twice the neutral-well signal; reporter increase, % at 12.5 µM; in the data active = activation above about 40%;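 note: 0% = median of the plate's neutral control wells and 100% = double that signal; a rise in the Bmi1 reporter signal indicates esBAF inhibition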
# Jurkat NFkB conf – inhibitors of the PMA/ionomycin-induced NF-kB reporter in Jurkat cells, retest; shares compounds with Jurkat NFkB inh; Jurkat NF-kB luciferase, 16 h; 2,700 tested, 27% active; inhibition, % at 4 µM; AID 435020;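 active = inhibition reaching about 45% at 4 µM in either replicate, limit read from the data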;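 note: plate controls were PMA/ionomycin stimulated DMSO wells for no effect and unstimulated DMSO wells for full effect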
# The depositor's hits bear a star; / = no result given.
SMILES,SMARCA2 activ,697 NFkB inh,Gli-Sufu antag,Jurkat NFkB inh,esBAF inh,Jurkat NFkB conf
CCOc1cc(S(=O)(=O)N2CC=C(c3ccc(F)cc3)CC2)c(OCC)cc1-n1cnnn1,1,-61,1,56*,0,23
O=C(N/N=C/C(Cl)=C/c1ccccc1)c1cnccn1,1,-35,-43,4,24,/
Cn1cc(/C=N/n2cnc3scc(-c4ccccc4)c3c2=O)c2ccccc21,-3,-20,14,63*,-9,25
Cc1cccc(N2CCN(S(=O)(=O)c3cc(-c4cc(C)no4)ccc3C)CC2C)c1 (stereo not given),-2,-26,15,64*,-29,32
COc1ccc(-n2nnnc2-c2cccc(OC)c2)cc1,3,-5,11,50,-7,42
Cc1c(C(=O)N2CCOCC2)[nH]c2c1C(=O)CC(c1ccccc1Cl)C2 (stereo not given),-3,-57,41,52*,1,48*
O=C(NCc1ccncc1)[C@@H]1N[C@@H]2c3ccc(/C=C/c4ccccc4)c(=O)n3C[C@@H]2[C@H]1CO,/,/,/,/,-3,/
O=C(c1ccccc1-c1ccccc1)N1CCN(c2ccccn2)CC1,-1,-21,5,69*,/,41
C[C@H]1CN([C@@H](C)CO)C(=O)c2cc(Br)cnc2O[C@@H]1CN(C)C(=O)NC1CCCC1,/,/,/,/,-2,/
Cc1ccc(N=Nc2ccc(O)c3ncccc23)cc1C,7,-93,-50,25,/,/
COc1ccc(NC(=O)Nc2ccc3c(c2)C(=O)N([C@H](C)CO)C[C@H](C)[C@H](CN(C)Cc2ccncc2)O3)cc1,/,/,/,/,-6,/
COc1cccc(N2CCN(c3ncnc4c3[nH]c3ccccc34)CC2C)c1 (stereo not given),-5,16,/,54*,/,79*
COc1cc2cnc(-c3ccccc3F)cc2cc1OC,3,-5,-16,0,21,/
COc1ccccc1NC1=CC(=O)CC(c2ccccc2)C1 (stereo not given),-4,-29,12,52*,/,12
C=CCN1C(=O)/C(=C/c2ccc(O)cc2)S/C1=N/c1nccs1,0,-8,-1,-7,/,/
CC(=O)Nc1ccc2nc(NC(=O)C(Cl)(Cl)Cl)sc2c1,0,-12,-7,-6,/,/
Cc1[nH]n(-c2ccccc2)c(=O)c1/C=N/Nc1nncc(-c2ccccc2)n1,-1,-17,85*,55*,-29,40
Cc1cccc(N(CC(=O)NC(C)(C)C)C(=O)CCC(=O)Nc2nccs2)c1,0,5,-12,5,-14,/
CCCNC(=O)N[C@@H]1C=C[C@H](CC(=O)NC2CCCCC2)O[C@@H]1CO,/,/,/,/,-1,/
O=C(COC(=O)c1cccc(OC(F)F)c1)Nc1cccc(S(=O)(=O)N2CCCC2)c1,-2,1,-4,63*,-7,11
CC(=O)n1cc(N(C(=O)CCl)c2ccccc2)c2ccccc21,-8,-46,2,72*,/,11
C[C@H](CO)N1C[C@H](C)[C@@H](CN(C)CC2CCCCC2)Oc2ccc(NC(=O)Nc3ccc(C(F)(F)F)cc3)cc2C1=O,/,/,/,/,5,/
COc1cc(SC)ccc1C(=O)Nc1ccc(C)cc1,3,-194,-120,-171,/,-112
CCNC(=O)C[C@@H]1CC[C@H]2[C@@H](COC[C@@H](O)CN2Cc2ccncc2)O1,/,/,/,/,-3,/
COc1cccc(NC(=O)C2CC2)c1,1,13,-6,26,9,/
SMILES,SMARCA2 activ,697 NFkB inh,Gli-Sufu antag,Jurkat NFkB inh,esBAF inh,Jurkat NFkB conf
COc1cccc(CN(C)C(=O)c2ccc(OCC(=O)Nc3cccc(C(F)(F)F)c3)c(OC)c2)c1,-4,-35,11,56*,3,62*
CCC(=O)N1CC[C@@H]2[C@@H](CO)Nc3ccc(-c4ccc(OC)cc4)cc3[C@@H]21,/,/,/,/,-5,/
COc1cc(NS(=O)(=O)c2ccc(OC)c(C)c2C)c(OC)cc1Cl,-3,-44,20,58*,/,51*
O=C(c1cc(-c2ccncc2)nc2ccccc12)N1CCN(c2ccccn2)CC1,-3,-30,-8,57*,0,8
CO[C@@H]1CN(C)C(=O)c2ccc(NC(C)=O)cc2OC[C@H](C)N(C(=O)c2cccnc2)C[C@H]1C,/,/,/,/,-4,/
C[C@@H]1CN([C@H](C)CO)C(=O)c2cccc(NC(=O)c3ccncc3)c2O[C@H]1CN(C)S(=O)(=O)c1cn(C)cn1,/,/,/,/,-3,/
COc1ccc(-c2cnc3c(NC=O)cc(-c4ccoc4)cn23)cc1OC,5,/,/,/,1,/
COc1ccc(C2=CC(=O)CC(C)(C)C2=O)cc1,-1,/,/,/,/,/
O=C(C[C@@H]1CC[C@@H]2[C@H](COC[C@@H](O)CN2Cc2ccccc2)O1)N[C@H]1CCN(Cc2ccccc2)C1,/,/,/,/,3,/
CN1CCN(C(=O)C[C@@H]2CC[C@@H]3[C@H](COC[C@@H](O)CN3CC3CCOCC3)O2)CC1,/,/,/,/,5,/
N#Cc1ccccc1Cn1cc(/C=N/Nc2ccc([N+](=O)[O-])cn2)c2ccccc21,-4,-15,12,67*,6,-6
Cc1cccc(S(=O)(=O)N[C@@H]2CC[C@H](CCNC(=O)c3cnccn3)O[C@H]2CO)c1,/,/,/,/,3,/
CNC[C@H]1Oc2ccc(NC(=O)CCCN(C)C)cc2C(=O)N([C@@H](C)CO)C[C@H]1C,/,/,/,/,-2,/
CCN(CC)c1ccc(-c2nn3c(-c4n[nH]c5c4CCC5)nnc3s2)cc1,-1,-9,46,58*,-17,54*
COc1ccc2oc(=N)c(C(=O)Nc3ccc(F)cc3)cc2c1,-2,-38,6,3,/,/
CCOc1ccccc1N1CCN(C(=O)c2cc(-c3cccnc3)nc3c(Cl)cccc23)CC1,/,-31,2,68*,-15,13
C[C@@H]1CN([C@@H](C)CO)S(=O)(=O)c2ccc(-c3ccccc3F)cc2O[C@@H]1CN(C)Cc1ccncc1,/,/,/,/,-2,/
CN1C(=O)c2cc(NS(=O)(=O)c3ccc(F)cc3)ccc2OC[C@H]2O[C@H](CC(=O)NCC(F)(F)F)CC[C@@H]21,/,/,/,/,-1,/
Cc1ccc(N(C)S(=O)(=O)c2ccc(-c3cc(C)no3)s2)cc1,1,-47,-8,51*,4,20
Cc1c(C(=O)OCC2CCCO2)[nH]c2c1C(=O)CC(c1ccco1)C2 (stereo not given),/,-12,9,55*,-14,-3
Cc1c(-c2nc(N)nc(Nc3ccccc3F)n2)oc2ccccc12,4,-182,-146,-200,48*,-99
Cc1cc(C)cc(C(O)c2ncc(-c3ccc4ccccc4c3)[nH]2)c1 (stereo not given),-1,/,/,/,4,/
C[C@@H]1CN([C@H](C)CO)S(=O)(=O)c2ccc(-c3ccccc3F)cc2O[C@H]1CN(C)Cc1cncnc1,/,/,/,/,5,/
CCCCC(Nc1ncnc2ccccc12)C(=O)O (stereo not given),0,20,3,6,-2,/
CCc1cccc2sc(N3CCN(C(=O)c4ccc([N+](=O)[O-])o4)CC3)nc12,/,-8,76*,51*,12,-13
